Measurements reported in PubChem BioAssay AID651956 (Broad Institute, 2012).
Entries with a potency or affinity are not part of this list. Inconclusive results are not listed.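 Rule for the calls: active = in every test run, a fitted half-maximal concentration for signal decrease at or below twice the highest tested concentration; inconclusive = runs disagree, flat 30 to 70% decrease, or poor fit; inactive = the rest.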

assay: miR-122 activators in hepatoma reporter cells, dose response, cell-based, Huh7 psiCHECK-miR122, Renilla luciferase, cherry-picked (AID 651956); settings: 48 h; series mostly up to 35 µM; activity change, negative = signal decrease: at the top concentration;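 note: Renilla luciferase from a miR-122 sensor reporter so lower signal means miR-122 activation; 0% = median neutral control wells and -100% = median positive control wells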

Activity change, negative = signal decrease, inactive:
COCCNC(=O)C[C@H]1CC[C@@H]2[C@H](COc3ccc(NC(=O)c4cnccn4)cc3C(=O)N2C)O1 42% [at 30 µM]
C/C=C/c1ccc([C@H]2[C@@H](CO)N(Cc3ccccn3)[C@@H]2CNC(=O)CC)cc1 -23.6% [at 30 µM]
CCCC(=O)Nc1ccc2c(c1)C(=O)N(C)[C@@H]1CC[C@H](CC(=O)Nc3cn(C)nc3C)O[C@@H]1CO2 -22.3%
C/C=C/c1ccc([C@@H]2[C@@H](CO)N(S(C)(=O)=O)[C@H]2CN(C)C(=O)CC)cc1 -44.8%
CO[C@@H]1CN(C)C(=O)c2ccc(NC(=O)c3nc4ccccc4s3)cc2OC[C@H](C)N(Cc2cccnc2)C[C@H]1C -9.21%
CCNC(=O)C[C@H]1CC[C@@H]2[C@@H](COc3ccc(NC(=O)c4cccc(C(F)(F)F)c4)cc3C(=O)N2C)O1 32.7%
Cc1ccc(NCC(=O)c2ccccc2)cc1Cl 215%
CN1C(=O)c2cc(NS(=O)(=O)c3cccc(F)c3)ccc2OC[C@H]2O[C@@H](CC(=O)NCCN3CCCCC3)CC[C@H]21 -27.6% [at 30 µM]
CCOC(=O)C1CN(S(=O)(=O)c2ccccc2)CCN1S(=O)(=O)c1ccccc1 (stereo not given) 19.2%
Cc1nnsc1Sc1cccc(C(F)(F)F)c1 39.2%
Cc1cccc(NC(=O)Nc2ccc3c(c2)C(=O)N(C)[C@H]2CC[C@H](CC(=O)O)O[C@H]2CO3)c1 -12.9%
CN[C@H]1C[C@H]2c3[nH]c4ccc(-c5ccc(OC)cc5)cc4c3CCN2C(=O)[C@H]1[C@H](C)O -96.4%
CCCNC(=O)C[C@@H]1CC[C@@H]2[C@@H](COc3ccc(NS(=O)(=O)c4ccccc4C)cc3C(=O)N2C)O1 35.3%
CCNC(=O)C[C@H]1CC[C@H]2[C@H](COc3ccc(NC(=O)Nc4cccc(OC)c4)cc3C(=O)N2C)O1 -25.6% [at 30 µM]
COc1cccc(NC(=O)N2[C@H](CO)[C@@H](c3ccccc3)[C@H]2CNCC(C)C)c1 -34.4%
CCc1nc2sc(C)c(C)c2c(=O)n1CCO 51.5%
COC(=O)C[C@@H]1CC[C@@H]2[C@@H](COc3ccc(NS(=O)(=O)c4ccccc4F)cc3C(=O)N2C)O1 -2.68%
COc1ccc(CNCCC(c2ccc(OC)cc2)c2ccccc2OC)cc1 (stereo not given) 68%
CC(C)C(=O)Nc1ccc2c(c1)C(=O)N(C)[C@@H]1CC[C@@H](CC(=O)NCCc3ccccc3)O[C@H]1CO2 2.42%
CN1CCN(c2ccc(Cl)cc2NC(=O)c2ccc(S(=O)(=O)N3CCCCCC3)cc2)CC1 -22.6%
O=C(Nc1nc(-c2cc3ccccc3o2)cs1)c1ccc(S(=O)(=O)N2CCCC2)cc1 -43.6%
COc1cccc(NC(=O)Nc2ccc3c(c2)C(=O)N(C)C[C@@H](OC)[C@@H](C)CN[C@H](C)CO3)c1 16.7% [at 30 µM]
COc1cccc(C(=O)Nc2ccc3c(c2)C(=O)N(C)[C@H]2CC[C@H](CC(=O)NCc4ccc(F)cc4)O[C@@H]2CO3)c1 60.8%
COc1ccccc1NC(=O)Nc1ccc2c(c1)C(=O)N(C)[C@H]1CC[C@H](CC(=O)Nc3ccc4c(c3)COC4)O[C@@H]1CO2 78.8%
Cc1ccccc1NCN1C(=O)C2C3C=CC(C3)C2C1=O (stereo not given) -8.98%
